Assay results from PubChem BioAssay AID1565 (Sanford-Burnham Center for Chemical Genomics, 2009).
The whole screen tested about 290,000 compounds, of which about 3,200 (1.1%) were called active. This is one part of a sample in which actives are shown more often than they occur. Unmarked numbers belong to inactive results. Rule as the data show it: active = inhibition above about 60%; inactive = the rest.

Target: Phosphoethanolamine/phosphocholine phosphatase (Homo sapiens) (UniProt Q8TCT1)
Assay: PubChem AID 1565
Conditions: recombinant PHOSPHO1, absorbance phosphatase assay; at 13.3 µM; stronger effect = higher value

Sequence of Phosphoethanolamine/phosphocholine phosphatase (Homo sapiens) (Q8TCT1 whole entry, looked up): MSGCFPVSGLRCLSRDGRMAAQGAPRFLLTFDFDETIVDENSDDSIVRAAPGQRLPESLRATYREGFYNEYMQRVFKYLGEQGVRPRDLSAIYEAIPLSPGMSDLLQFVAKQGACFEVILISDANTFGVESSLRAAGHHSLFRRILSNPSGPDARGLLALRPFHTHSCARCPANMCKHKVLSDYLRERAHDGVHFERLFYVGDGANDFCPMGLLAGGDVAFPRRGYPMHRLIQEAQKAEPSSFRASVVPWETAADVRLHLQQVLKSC

For O=C(CSc1nnc2scc(-c3ccc(F)cc3)n12)NCc1ccco1, the inhibition was 67.4% (active).
For Cn1c(-c2ccc(F)cc2)cnc1SCC(=O)NCc1ccco1, the inhibition was 65.2% (active).
With CCCCn1c(=S)[nH]c2cc(S(=O)(=O)N3CCCCC3)ccc21 the inhibition was 99.7% (active).
For Cc1ccc(C(=O)Nc2nnc(-c3cccs3)s2)cc1C, the inhibition was 60.1% (active).
With Cc1cc(C)n2nc(CNS(=O)(=O)c3c(F)c(F)c(F)c(F)c3F)nc2n1 the inhibition was 64.9% (active).
Cc1cccc(NC(=O)c2sc3nc4c(c(-c5ccco5)c3c2N)CCC4)c1 was tested, and the inhibition was 67.5% (active).
For CCOc1cc(C(=S)N2CCOCC2)ccc1O, the inhibition was 96.3% (active).
For Cc1cc(=O)[nH]c(S)c1C#N, the inhibition was 71.4% (active).
O=C(CSc1nc(Nc2ccccc2)nc(N2CCOCC2)n1)Nc1cc(Cl)ccc1O was tested, and the inhibition was 61% (active).
C=CCn1c(SCc2c(C(=O)OC)sc(N)c2C(=O)OC)nnc1-c1ccc(Cl)cc1 was tested, and the inhibition was 60.1% (active).
With C=CCn1c(SCc2cc(C(=O)OC)c(C)o2)nnc1-c1ccncc1 the inhibition was 86.5% (active).
In the case of Cc1cccc(NS(=O)(=O)c2ccc(C(=O)NCC(C)(C)N3CCOCC3)cc2)c1C, the inhibition is reported as 65.4% (active).
COc1ccc(-c2nnc(SC(=O)N3c4ccccc4Sc4ccccc43)o2)cc1 was tested, and the inhibition was 81.1% (active).
With COc1cccc(C(=O)N/N=C(\C)c2cccc(NC(=O)c3ccc(F)cc3)c2)c1OC the inhibition was 65.8% (active).
For O=C1NC(c2ccncc2)Nc2sc3c(c21)CCCC3 (centres undefined), the inhibition was 97.6% (active).
Fc1cccc(Cc2noc(CN3CCN(c4cnccn4)CC3)n2)c1 was tested, and the inhibition was 62.8% (active).
Cc1ccccc1OCCC(=O)OCC(=O)NC(C)c1ccccc1 (centres undefined) was tested, and the inhibition was 64.7% (active).
With CCOC(=O)N1CCN(CC(=O)Nc2ccc(F)cc2)CC1 the inhibition was 60.1% (active).
For CCOC(=O)c1sc(=S)n2c1[nH]c(=O)c1ccc(C(=O)OC)cc12, the inhibition was 98.7% (active).

First: Cc1ccc(-c2csc3nnc(SCC(=O)NCc4ccco4)n23)cc1
Second: CCn1c(SCC(=O)NCc2ccco2)nnc1-c1ccc(N)cc1
The inhibition of the first is lower: 17.6% for the first, 42.7% for the second.

First: O=C(CSc1nnc(-c2c[nH]c3ccccc23)n1-c1ccc(F)cc1)NCc1ccco1
Second: Cn1c(-c2ccc(F)cc2)cnc1SCC(=O)NNC(=O)Cc1ccccc1
The inhibition of the first is lower: 9.8% for the first, 10.2% for the second.

Going from CCOc1ccc(OCc2cccc(C(=O)N(CC)CC)c2)cc1 to C/C(=N\N(C)C)c1ccc(OCCOc2ccc([N+](=O)[O-])cc2)cc1, the inhibition rises from -26.2% to 23.7%.

First: O=[N+]([O-])c1ccc2c(c1)Nc1nc3ccccc3nc1N2
Second: O=C(Nc1ccc([N+](=O)[O-])cc1)OCCc1ccccn1
The inhibition of the first is higher: 29.5% for the first, 17.9% for the second.

Going from CCCCn1c(=S)[nH]c2ccccc2c1=O to CCCCCC(O)(CCN1CCCCC1)c1ccccc1 (centres undefined), the inhibition rises from -12.1% to 43.7%.

First: O=c1[nH]c2ccc(S(=O)(=O)N3CCCC3)cc2[nH]1
Second: COc1cccc(CNC(=O)Cn2c(=O)oc3cc(S(=O)(=O)N4CCCCC4)ccc32)c1
The inhibition of the first is higher: 39.1% for the first, 22.6% for the second.

Compared with CC1CCCCC1NC(=O)/C(C#N)=C/C=C/c1ccccc1[N+](=O)[O-] (centres undefined), C/C(=C\c1ccccc1)C1NC(=O)c2c(sc3c2CCCC3)N1 (centres undefined) is higher in inhibition: -11.2% for the first, 12.2% for the second.

Going from CC(=O)c1ccc(N2CCN(C(=O)CCNC(=O)Cn3ccc4ccccc4c3=O)CC2)cc1 to Cc1sc2ncn(CC(=O)NCCCC(=O)N3CCN(c4ccccc4F)CC3)c(=O)c2c1C, the inhibition falls from 39.1% to 2.2%.

Compared with CCc1ccc(-c2nc(SCC(=O)NC3CCCC3)n[nH]2)cc1, COc1ccc(-c2noc(CCCC(=O)NC3CCCC3)n2)cc1OC is lower in inhibition: 19.2% for the first, 18.5% for the second.

First: CC(C)c1ccc(S(=O)(=O)N2CCN(C(=O)c3ccc(N4CCCC4)c([N+](=O)[O-])c3)CC2)cc1
Second: CC(C)(CNC(=O)c1ccc(Cl)c(S(=O)(=O)N2CCc3ccccc3C2)c1)N1CCOCC1
The inhibition of the first is lower: 14.7% for the first, 38.5% for the second.

Compared with Cc1ccc(CNC(=O)C2(C(F)(F)F)C/C(=C\Cc3ccccc3)CCCO2)o1 (centres undefined), CCCNC(=O)COc1coc(CN2CCN(Cc3ccccc3)CC2)cc1=O is higher in inhibition: -1.7% for the first, 36% for the second.

Going from CCOc1cccc(C(=O)Nc2nnc(-c3cccs3)s2)c1 to Cc1ccc(C(=O)Oc2coc(CSc3nnc(NC(=O)c4cccs4)s3)cc2=O)cc1C, the inhibition falls from 8.6% to -10.5%.

Compared with Cc1ccc(S(=O)(=O)c2nnn3c2nc(N2CCN(c4ccccn4)CC2)c2ccccc23)cc1, COc1ccc(N2CCN(Cc3nnc(-c4ccccc4)o3)CC2)cc1 is lower in inhibition: 14.6% for the first, -23.5% for the second.

Compared with COc1ccccc1C(=O)N1C(CC(=O)Nc2ccccc2C)C(=O)NC2CCCCC21 (centres undefined), O=C(C[C@H]1C(=O)N(c2ccc(F)c(F)c2)C[C@@H]1Cc1ccccc1)Nc1ccccc1 is lower in inhibition: 17.1% for the first, -7.3% for the second.

Compared with Cc1cc(NC(=O)Nc2c[nH]c(=O)[nH]c2=O)ccc1Br, Cc1ccc(NC(=O)CSc2sc3c(O)cc(=O)[nH]c3c2C#N)cc1C is lower in inhibition: 32.6% for the first, 19.4% for the second.

Compared with CCC(C)(C)NC(=O)CN(C(=O)CCC(=O)Nc1nccs1)c1ccc2c(c1)OCO2, Cc1ccc(N(C(=O)CNC(=O)c2ccco2)C(C(=O)NC2CCCC2)c2ccncc2)cc1 (centres undefined) is higher in inhibition: 28% for the first, 43.5% for the second.

Compared with O=C(O)c1ccccc1CSc1nc2ccccc2s1, Cc1ccc(OCC(=O)NC(C)c2ccccc2)cc1C (centres undefined) is lower in inhibition: -3.9% for the first, -16.6% for the second.

Compared with Cc1cc(C)n2nc(SCC(N)=O)nc2n1, Cc1cc(C)n2nc(C(=O)NC(C)(C)C)nc2n1 is lower in inhibition: 35.9% for the first, 27% for the second.

Going from COc1ccc(C2CC(=O)NC(=O)C2)cc1 to COc1ccc(-c2nnc(SCc3cccnc3)o2)cc1, the inhibition falls from 22.9% to -4.4%.

Going from CC(=O)Nc1ccc(NC(=O)c2sc3nc4c(c(-c5ccc(C)cc5)c3c2N)CCC4)cc1 to Cc1ccc(C(=O)c2c(NC(=O)c3ccncc3)sc3c2CCCC3)cc1, the inhibition falls from 14.1% to 9.7%.

Going from Cc1cccc(NC(=O)c2sc3nc(N4CCOCC4)c4c(c3c2N)CCCC4)c1 to Cc1ccc(Nc2nc(N3CCOCC3)nc(N3CCOCC3)n2)cc1Cl, the inhibition falls from 21.8% to 6.9%.

Going from CCOc1ccc2c(c1)c(=O)c(S(=O)(=O)c1ccc(C)cc1)cn2CC to CCOc1cc(C(=S)N2CCOCC2)ccc1OS(=O)(=O)c1ccc(Br)cc1, the inhibition falls from 47.5% to 8.5%.

Going from COc1cc(C(=S)N2CCOCC2)ccc1O to Cc1cccc(C)c1OCCN1CCOCC1, the inhibition rises from 3.5% to 24.1%.

Compared with O=C(CC(c1ccccc1)c1ccccc1)NCC(O)c1ccc([N+](=O)[O-])cc1 (centres undefined), Cc1ccc(OCCCC(=O)NC(C)c2ccccc2)c(C)c1 (centres undefined) is higher in inhibition: 12% for the first, 48.4% for the second.

First: Cc1cc(=O)[nH]c(SCC(N)=O)c1C#N
Second: CCc1nnc(NC(=O)CSCc2cc(=O)n3cc(C)sc3n2)s1
The inhibition of the first is lower: -7.4% for the first, 6.8% for the second.

Going from C/C(=N\NC(=O)c1ccc2ccccc2c1)c1cccnc1 to CC(=O)Nc1cccc(/C(C)=N/NC(=O)c2ccccc2Cl)c1, the inhibition rises from -19.7% to 16.2%.

Going from C/C(=N\Nc1nc(Nc2ccccc2)nc(N2CCOCC2)n1)c1cccs1 to O=C(CN1CCN(c2ccccc2)CC1)Nc1ccc(F)cc1, the inhibition rises from 24.8% to 27%.

Going from Cc1ccc(C(=O)Nc2nnc(C3=COCCO3)o2)cc1C to CCOC(=O)c1sc(NC(=O)c2ccncc2)nc1C, the inhibition rises from -32.7% to -5.8%.

Going from COC(=O)c1sc(N)c(C(=O)OC)c1COC(=O)CNS(=O)(=O)c1ccc(C)cc1 to COc1ccc(S(=O)(=O)NCC(=O)NC2CC2)cc1OC, the inhibition rises from 1.7% to 27.6%.

Going from CCOc1ccc(C(C)=O)cc1CSc1nnc(-c2ccncc2)n1CCOC to COC(=O)c1ccc(NC(=O)CSc2nnc(-c3ccncc3)n2C)cc1, the inhibition rises from -31.5% to -5.5%.

Compared with C=CCn1c(SCc2ccc(Cl)c(Cl)c2)nnc1C(CO)NC(=O)c1ccc(OC)cc1 (centres undefined), COC(=O)c1ccc(CNC(=O)C2CCC(=O)N(Cc3ccccn3)C2)cc1 (centres undefined) is higher in inhibition: -16.9% for the first, 11.9% for the second.

First: CN(C)S(=O)(=O)c1ccc(C(=O)NCC(C)(C)N2CCOCC2)cc1
Second: CC(=O)c1ccc(N2Cc3ccccc3C2)cc1
The inhibition of the first is higher: 34.7% for the first, 29.1% for the second.

Compared with CC(C)C[C@H](NC(=O)N1CC(=O)Nc2ccccc21)C(=O)N[C@H](Cc1ccccc1)C(=O)O, CCCc1c(C(=O)Nc2ccc(F)cc2)cnn1-c1ccccc1 is higher in inhibition: 33.8% for the first, 41.2% for the second.

Going from C/C(=N/NC(=O)c1ccc(NC(=O)c2ccc(F)cc2)cc1)c1ccccc1 to CCOC(=O)C1=C(C)Nc2sc(C(=O)c3ccc(Br)cc3)c(N)c2C1c1ccc(C(=O)OC)cc1 (centres undefined), the inhibition rises from -99% to 38.2%.

Compared with CCOC(=O)N1CCN(Cc2nc(Cc3cccc(C(F)(F)F)c3)no2)CC1, FC(F)(F)c1cccc(Cc2noc(CN3CCC(N4CCCCC4)CC3)n2)c1 is higher in inhibition: 34.6% for the first, 51.8% for the second.

Compared with Cn1cc(S(=O)(=O)Nc2ccc(Cl)cc2Cl)c(=O)n(C)c1=O, Cc1ccc(C)c(S(=O)(=O)Nc2cccc(-n3cnnn3)c2)c1 is higher in inhibition: 20.2% for the first, 34.8% for the second.

Going from CCOC(=O)N1CCN(CCC(=O)Nc2ccccc2)CC1 to CCOc1ccc(CN2CCC(n3nccc3NC(=O)C3CC3)CC2)cc1CO, the inhibition falls from 44.4% to 12.7%.

With Cc1cc(Cl)c2oc(C(=O)N(C)C(C)c3ccccn3)c(C)c2c1 (centres undefined) the inhibition was 18.5%.
